“And” between values parts separate entries of the source, which are not always exact repeats. Identical values can stand only once. More than one record can exist for a structure, and the calls need not agree. The source made the active and inactive calls. Rule for the calls: active = hit-call score of the fitted dose curve at least 0.9, where 1 is the maximum; inactive = score below 0.9.

This test in a line: CCTE_Shafer_MEA_dev_network_spike_peak: CCTE's Neural Network Formation Assay for Mean Number of Electrodes in Network Spike, Shafer Lab (AID 2284049). How it is done:
CCTE_Shafer_MEA_dev assay is conducted using Axion Biosystems 48 well microelectrode array (MEA) plates and Maestro recording system. Each well of the MEA plate contains a grid of 16 microelectrodes embedded in the culture surface. Electrically active cells, such as neurons, can be cultured over the electrodes, and electrical activity in these cells can be recorded extracellularly. The spontaneous firing of neurons is captured from each electrode on a microsecond timescale providing both temporally and spatially precise data. […] The CCTE_Shafer_MEA_dev assay uses primary cultures of rat cortical neurons. Recordings are made on days post-plating 5, 7, 9 and 12. As these cultures mature over time, neural networks develop functional activity and form cohesive networks in which electrical activity can be highly coordinated. CCTE_Shafer_MEA_dev_network_spike_peak is 1 of 19 assay components of the CCTE_Shafer_MEA_dev assay. It measures the average number of electrodes participating at the peak of a network spike (the peak of a temporally-clustered group of action potential firing across multiple electrodes) during a recording in a microelectrode array (MEA) using Axion Biosystems Maestro 768 channel amplifier with the AxIS adaptive spike detector. To collapse across multiple recordings made on days post-plating 5, 7, 9 and 12, the trapezoidal area-under-the-curve of the component is calculated.Data from the assay component CCTE_Shafer_MEA_dev_network_spike_peak was analyzed into 1 assay endpoint. This assay endpoint, CCTE_Shafer_MEA_dev_network_spike_peak, was analyzed in the negative analysis fitting direction relative to DMSO as the negative control and baseline of activity. Using a type of functional reporter, gain or loss-of-signal activity can be used to understand electrical activity.
On the day prior to culture, each well was coated thoroughly with 150 uL of 0.05% polyethyleneimine (PEI, Sigma Cat P3143) in 50 mM HEPES (Sigma Cat H7523) at a pH of 8. The plate was incubated at 37C for one hour. PEI was rinsed out with 500 uL of sterile water three times. Plates were stored at 4C until the day of culture. This culture was plated at a seeding density of 1.5 x 10^5 cells/well on a 48-well MEA plate, prepared as described above. Cells were administered via a 25 uL media/laminin ([…]; Sigma Cat L2020-1MG) drop directly onto the microelectrode array, as adding the cells with the laminin results in better attachment than pre-coating with laminin. After 2 hours, an additional 475 uL of cortical media was added and the cells returned to the incubator. Exposure starts at day 0 of plating and is continued over twelve days of network development until the experiment is terminated. Cells are fed with fresh medium on DIV 5 and 9, following the recordings on those days. The entire volume of media in the well is exchanged and any vehicle or compound treatment is renewed. Complete details are found in OP-NHEERL/ISTD/SBB/TJS/2015-03-r0 (available on request, email shafer.tim@epa.gov). Measurement of the electrical activity is non-invasive, and recordings can be made from the same plate over multiple different days of the culture. In cortical neurons, this allows for the measurement of extracellular action potentials over the period during which networks form in the MEA plate.
Regarding `ClC1=C(Cl)[C@]2(Cl)[C@@H]3[C@H]4C[C@H]([C@@H]5O[C@H]45)[C@@H]3[C@@]1(Cl)C2(Cl)Cl`, the call was inactive.
For the compound `O=S(=O)(O)C(F)(F)C(F)(F)C(F)(F)C(F)(F)F`, the AC50 is 15 µM (active) and the call was inactive.
On to `CO/C=C(/C(=O)OC)c1ccccc1COc1cccc(C(F)(F)F)n1`, for which the AC50 was 212 nM (active) and 741 nM (active).
For the compound `ClC1=C(Cl)[C@]2(Cl)[C@@H]3[C@@H]4C[C@@H]([C@H]5O[C@@H]45)[C@@H]3[C@@]1(Cl)C2(Cl)Cl`, the AC50 was 10.8 µM (active).
With `COc1ccc(O)c(C(C)(C)C)c1`, the compound was called inactive.
`CCC(C)(c1ccc(O)cc1)c1ccc(O)cc1`: the AC50 was 10 µM (active).
As for `C=CC(N)=O`, the outcome was inactive.
As to `O=C(O)C(F)(F)C(F)(F)C(F)(F)C(F)(F)C(F)(F)F`, the call was inactive.
Take `ClC(Cl)=C(c1ccc(Cl)cc1)c1ccc(Cl)cc1`: the AC50 was 4 µM (active).
For the compound `O=S(=O)(O)C(F)(F)C(F)(F)C(F)(F)C(F)(F)C(F)(F)C(F)(F)F`, the result was inactive and the AC50 is 9.07 µM (active).
As to `c1cc2ccc3cccc4ccc(c1)c2c34`, the result was inactive.
In the case of `Clc1ccc(C(c2ccccc2Cl)C(Cl)(Cl)Cl)cc1` (stereo not given), the AC50 was 2.73 µM (active).
On to `Oc1ccc(C(c2ccc(O)cc2)(C(F)(F)F)C(F)(F)F)cc1`, for which the AC50 was 16.9 µM (active) and 18.5 µM (active).
`NS(=O)(=O)C(F)(F)C(F)(F)C(F)(F)C(F)(F)C(F)(F)C(F)(F)C(F)(F)C(F)(F)F`: the AC50 was 26.7 µM (active) and the compound was classed as inactive.
For `O=C(O)C(F)(F)C(F)(F)C(F)(F)C(F)(F)C(F)(F)C(F)(F)C(F)(F)C(F)(F)F`, the compound was classed as inactive.
In the case of `CCOP(=S)(OCC)SCSC(C)(C)C`, the AC50 was 23.1 µM (active) and 13.9 µM (active).
Take `ClC1=C(Cl)[C@]2(Cl)[C@@H]3[C@@H](Cl)[C@H]4O[C@H]4[C@@H]3C1(Cl)C2(Cl)Cl`: the AC50 was 25 µM (active).

In general, AC50 refers to the midpoint of the concentration-response curve, whichever way the signal moves.

(Values after PubChem BioAssay (EPA / NIEHS).)
